These sequences were tested against SRC (assay: pooled miR-30 sensor sort-seq; sequence = guide strand). Conditions: shRNA.
TAGACTCATAGTCATAGAGGGC was tested, and the sensor-assay potency score (higher = more potent) was -1.02.
With TGTGTTGTTGACAATCTGGAGC the sensor-assay potency score (higher = more potent) was -0.666.
In the case of TTGAAGGACAGGTCTGTCTCCG, the sensor-assay potency score (higher = more potent) is reported as 0.367.
Sequence TGAAACCACAGCATACAACTGC has a sensor-assay potency score (higher = more potent) of 0.358.
TGAAGGACAGGTCTGTCTCCGT gave a sensor-assay potency score (higher = more potent) of -0.405.
Sequence TGTCTGTCCTGTGCTGAGCGAG has a sensor-assay potency score (higher = more potent) of -1.15.
TCCGACTTGATGGTGAAGCGGC showed a sensor-assay potency score (higher = more potent) of -0.784.

These sequences were tested against SREBF2 in the same assay as above. Conditions: shRNA.
ATTACTGACAAATTGCAGCATC was tested, and the sensor-assay potency score (higher = more potent) was -0.795.
Sequence TCATGCAGGAACACCTTGCGGT has a sensor-assay potency score (higher = more potent) of 0.123.
TTTATGATTGACCTGCTGCAAG was tested, and the sensor-assay potency score (higher = more potent) was -1.02.
With TAGCTTCGTCTTCAAAGCCTGC the sensor-assay potency score (higher = more potent) was -1.4.
For TTGATTACTGACAAATTGCAGC, the sensor-assay potency score (higher = more potent) was -0.488.
With TTTGATGTAATCAATGGCCTTC the sensor-assay potency score (higher = more potent) was 0.209.
TTAACAATCATCTGCTGGCAGT gave a sensor-assay potency score (higher = more potent) of -1.13.
In the case of TAAAATGAGAGCGCACAGCTGC, the sensor-assay potency score (higher = more potent) is reported as -0.945.
TTCACAGCTCTCTTCTTCCTGG showed a sensor-assay potency score (higher = more potent) of 0.117.
Sequence TCGAATGACAGGACACTGCGGC has a sensor-assay potency score (higher = more potent) of -0.313.
With TTAGCTTCGTCTTCAAAGCCTG the sensor-assay potency score (higher = more potent) was -0.243.

These sequences were tested against SRPK1 in the same assay as above. Conditions: shRNA.
In the case of TTATAGGTGTACAAGAGTCTGT, the sensor-assay potency score (higher = more potent) is reported as -0.536.
TTTAAAGTCATCTAGTAGTTGA gave a sensor-assay potency score (higher = more potent) of -0.439.
In the case of TATTCTTTGACATTTTGTCAGC, the sensor-assay potency score (higher = more potent) is reported as -0.83.
With TTCGCTTCTCTAGTAATTCTGC the sensor-assay potency score (higher = more potent) was 0.131.
TATGTGTTCCATTAACTCCTGA was tested, and the sensor-assay potency score (higher = more potent) was -0.508.
With TTCCATAAGCGTTTGATCCTGG the sensor-assay potency score (higher = more potent) was 0.385.
Work on TAGCATTATGTAGATCCTCTTT yielded a sensor-assay potency score (higher = more potent) of -0.224.
With TAGTTGAACAACCATTTCTCTA the sensor-assay potency score (higher = more potent) was -1.08.
ATCTAGTAGTTGAACAACCATT gave a sensor-assay potency score (higher = more potent) of -1.39.
TTTGATGATCCACTTGAGCAGA showed a sensor-assay potency score (higher = more potent) of -0.465.
Sequence TAACTTTCGGATCACATGGTAT has a sensor-assay potency score (higher = more potent) of -1.15.
TACAATAATCATTAGGATCTTC was tested, and the sensor-assay potency score (higher = more potent) was -0.347.

Each sequence was assayed against SRSF11 in the same assay as above. Conditions: shRNA.
Sequence TAGAACGTGATCTTGATCTTGA has a sensor-assay potency score (higher = more potent) of 0.589.
With TTCTTTACTAGAGGTATCCGAT the sensor-assay potency score (higher = more potent) was -0.524.
Work on TTGATCTTGAATGCCTTCTTTT yielded a sensor-assay potency score (higher = more potent) of -0.673.
Work on TTCCTCTTCATCATAATCCCGT yielded a sensor-assay potency score (higher = more potent) of 0.0321.
TACATCTTTATCACTCTCTGAT was tested, and the sensor-assay potency score (higher = more potent) was 0.584.
TAACAGGAGCTTTATAACCATT showed a sensor-assay potency score (higher = more potent) of -1.45.
In the case of TAAGCTTCAGCAACTGATCTGC, the sensor-assay potency score (higher = more potent) is reported as 0.509.
TATCTGGTTCTATAGCAGCAGA gave a sensor-assay potency score (higher = more potent) of -1.33.
In the case of TTTGTCTTTATCTTTCTTCTTC, the sensor-assay potency score (higher = more potent) is reported as 0.407.
Work on TTGCACTTCTAGAACGTCTGGC yielded a sensor-assay potency score (higher = more potent) of 0.928.

Reference: the OligoGym collection
